Compound activity (PubChem BioAssay)
Sampled rows, rich in hits. Any-hit rate of the full collection: about 2.8%.
POLB inh: blocks human DNA polymerase beta activity; P06746; Pol beta primer extension/strand displacement, fluorescence kinetic; Potency, µM (top dose mostly 114 µM), for the others: top-dose activity change, negative = inhibition, most hits filed as inhibitors; actives 1.3% (n = 340,000); also: potency is read from the fitted curve at half-maximal effect; % is scaled to controls: 0 for no effect and ±100 for the full control effect
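Preincubation: enzyme (10 nM) with compound, 15 min, RT. Reaction: substrate added to 50 nM final. Reads: 0 and 10 min. Analysis: normalized, Hill fit.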
Pol eta inh-1: DNA polymerase eta (human) inhibition. Potency, µM (top dose mostly 114 µM), for inactives: at the top dose activity change, negative = inhibition, most hits filed as inhibitors. recombinant Pol eta, fluorescent DNA replication assay. AID 588591. actives 1.2% (n = 390,000); also: potency is read from the fitted curve at half-maximal effect; % is scaled to controls: 0 for no effect and ±100 for the full control effect
Target sequence (Q9Y253 whole entry, looked up): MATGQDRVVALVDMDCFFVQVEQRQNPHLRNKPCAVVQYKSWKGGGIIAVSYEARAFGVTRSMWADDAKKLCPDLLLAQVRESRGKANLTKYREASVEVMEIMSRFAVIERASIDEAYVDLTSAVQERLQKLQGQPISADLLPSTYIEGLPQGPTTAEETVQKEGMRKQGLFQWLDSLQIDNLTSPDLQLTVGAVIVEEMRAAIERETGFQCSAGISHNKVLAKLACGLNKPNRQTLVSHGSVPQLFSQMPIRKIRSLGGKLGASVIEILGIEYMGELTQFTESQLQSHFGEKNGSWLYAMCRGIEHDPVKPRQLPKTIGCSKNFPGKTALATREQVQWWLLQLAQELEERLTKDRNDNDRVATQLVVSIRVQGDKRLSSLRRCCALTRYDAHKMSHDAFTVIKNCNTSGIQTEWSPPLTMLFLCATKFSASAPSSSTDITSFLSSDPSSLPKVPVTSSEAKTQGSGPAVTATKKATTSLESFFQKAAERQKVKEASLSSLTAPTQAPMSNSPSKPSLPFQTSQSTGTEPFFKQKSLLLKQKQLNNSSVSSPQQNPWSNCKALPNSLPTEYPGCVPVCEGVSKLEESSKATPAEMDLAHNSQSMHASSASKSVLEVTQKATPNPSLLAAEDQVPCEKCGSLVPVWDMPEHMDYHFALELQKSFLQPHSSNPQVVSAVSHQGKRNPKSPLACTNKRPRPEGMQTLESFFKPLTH
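Pol eta at 10 nM preincubated with compounds 15 min at room temperature; reaction started with fluorescent substrate (50 nM final) and read kinetically at 0 and 10 min.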
Pol kappa inh-1: inhibitors of human DNA polymerase kappa; Q9UBT6; purified Pol kappa, fluorescent DNA synthesis assay, 10 min; Potency, µM (series often up to 107 µM), without a hit: top-dose activity, negative = inhibition, most hits filed as inhibitors; actives 0.53% (n = 400,000); also: potency is read from the fitted curve at half-maximal effect; % is scaled to controls: 0 for no effect and ±100 for the full control effect
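Kinetic fluorescence readout at 0 and 10 min followed reaction start with substrate at 50 nM final. Beforehand, enzyme (10 nM Pol kappa) stood 15 min with compound at room temperature; buffer-only wells were negative controls.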
WRN helicase inh: blocks human WRN helicase; Q14191; WRN helicase unwinding, fluorescent forked duplex, kinetic; Potency, µM (highest dose often 114 µM), for inactives: top-dose activity change, negative = inhibition, usual class: inhibitors; actives 0.46% (n = 360,000); also: potency is read from the fitted curve at half-maximal effect; % is scaled to controls: 0 for no effect and ±100 for the full control effect; nearly all actives have a fitted effect of over 55% in size
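Screening of the MLSMR collection measured strand separation of a quenched forked DNA duplex (100 nM) by 20 nM WRN with 2 mM ATP, all final. Compounds were preincubated with enzyme 15 min at room temperature.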
POLI inh: DNA polymerase iota (human) inhibition | Q9UNA4 | actives 1% (n = 390,000) | Potency, µM (series often up to 115 µM), inactives show top-dose activity, negative = inhibition, actives largely listed as inhibitors | Pol iota fluorescent replication assay, 10 min; also: potency is read from the fitted curve at half-maximal effect
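Fluorescent replication assay read twice, at 0 min and 10 min after adding 50 nM (final) substrate. Enzyme (10 nM) and compounds were first incubated 15 min at room temperature; enzyme-free buffer wells were negative controls.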
PI5P4K alpha inh: PI5P4K alpha (human) kinase inhibition | P48426 | PI5P4Kalpha enzyme, ADP-Glo luminescence, 60 min; active compounds read low | max response, % | actives 1.2% (n = 330,000) | AID 652105; active = max response of -50% or lower; inconclusive = between -30% and -50%; inactive = -30% or higher; also: value at the top dose of about 77 µM; % is scaled to controls: 0 for no effect and ±100 for the full control effect
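Human PI5P4Kalpha with substrate in 0.038 M HEPES pH 7.4, 0.28 mM EGTA, 0.1% CHAPS, 5% DMSO; reaction started with 5 microM ATP (final), 60 min at room temperature. ADP formed read by ADP-Glo luminescence.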
PGK validate: blocks T. brucei phosphoglycerate kinase; shares compounds with Pol kappa inh-1; TbPGK coupled GAPDH assay, Kinase-Glo luminescence; Potency, µM (highest dose often 57.5 µM), for the others: at the highest dose activity change, negative = inhibition, hits mostly inhibitors; actives 79% (n = 500); also: potency is read from the fitted curve at half-maximal effect; % is scaled to controls: 0 for no effect and ±100 for the full control effect; nearly all actives have a fitted effect of over 65% in size
POLI cherry-pick: Inhibitors of human DNA polymerase iota, confirmation. actives 77% (n = 1,500). shares compounds with Pol kappa inh-1. AID 720496. Potency, µM, most hits filed as inhibitors. Pol iota primer extension, TAMRA/BHQ fluorescence; also: potency is read from the fitted curve at half-maximal effect
GALK confirm: confirmation of human galactokinase (GALK) inhibitors; shares compounds with Pol eta inh-1; purified GALK, Kinase-Glo ATP depletion luminescence; Potency, µM (doses to about 115 µM), inactives show at the highest dose activity, negative = inhibition, actives largely listed as inhibitors; actives 70% (n = 150); AID 2015
GALK redox cs: redox cycling activity in phenol red-HRP assay; Potency, µM (titrated, usually from 115 µM), without a hit: at the highest dose activity change, negative = H2O2 signal, usual class: inhibitors; actives 40% (n = 150); shares compounds with Pol eta inh-1; Phenol red-HRP H2O2 redox cycling, absorbance 600 nm; AID 2035
HEK293 viability: counter-screen for GALK inhibitors: HEK293 cell cytotoxicity. shares compounds with Pol eta inh-1. HEK-293 viability, ATP luminescence (CellTiter-Glo), 24/48 h. Potency, µM (titrated, usually from 46.1 µM), inactives show top-dose activity change, negative = cytotoxicity, most hits filed as inhibitors. actives 10% (n = 170); also: potency is read from the fitted curve at half-maximal effect; % is scaled to controls: 0 for no effect and ±100 for the full control effect
Pol kappa inh-2: confirmation of human DNA polymerase kappa inhibitors; shares compounds with Pol eta inh-1; purified Pol-kappa, fluorescent strand-displacement substrate; Potency, µM, hits mostly inhibitors; actives 76% (n = 920); AID 720501; also: potency is read from the fitted curve at half-maximal effect
Pol eta inh-2: confirmation of human DNA polymerase eta inhibitors; actives 64% (n = 2,600); shares compounds with Pol eta inh-1; Pol eta primer extension, TAMRA/BHQ fluorescence, 10 min; Potency, µM, hits mostly inhibitors; AID 720502; also: potency is read from the fitted curve at half-maximal effect
An asterisk follows results filed as active; ? = inconclusive; nt = not tested or not shown; [ ] = remark or other dose. Unless noted, calls follow the shape of the dose curve; as a rule, active = well fitted curve in the direction sought with a large enough effect; inconclusive = small, poorly fitted or top-dose-only effect, or another doubt; inactive = no such curve, though single readings can be large; an effect the other way counts as inactive or inconclusive.

SMILES	POLB inh	Pol eta inh-1	Pol kappa inh-1	WRN helicase inh	POLI inh	PI5P4K alpha inh	POLI cherry-pick	Pol eta inh-2	others
O=C(NCc1cccc(CNC(=O)c2ccco2)c1)c1ccco1	4%	1%	-11%	-1%	21%	nt	nt	nt
Cn1c(SCC(=O)N/N=C/C=C\c2ccco2)nc2ccccc21	45µM*	22µM*	28µM*	?	13µM*	?	?	67*	Pol kappa inh-2=67*
O=C(O)c1ccc(/C=N/NC(=O)c2ccc(CN3c4cccc5cccc(c45)S3(=O)=O)cc2)cc1	?	22µM*	?	?	25µM*	-54*	?	60*
O=C(c1ccc(Cn2cnnn2)cc1)N1CCCC(Nc2ccc(F)c(F)c2)C1 (stereo not drawn)	33%	-10%	-2%	5%	39%	1	nt	nt
Cc1cc(/C=C(\C#N)C(=O)NCc2ccco2)c(C)n1-c1ccc(C(=O)O)cc1	?	20µM*	?	-11%	40µM*	-5	67*	27*
COC(=O)c1ccc(NC(=O)c2ccc(NC(=O)c3ccco3)cc2)cc1	-1%	?	-10%	-14%	?	-17	?	nt
O=C(NCc1ccccc1)c1ccc(NC(=O)C2CCCC2)cc1	nt	-18%	0%	1%	36%	1	nt	nt	PGK validate=1%
Cc1ccc2nc(N(Cc3cccnc3)C(=O)C3CCCCC3)sc2c1	1%	-21%	-8%[60.1 µM]	nt	16%	nt	nt	nt
COCCOC(=O)c1[nH]c2c(c1C)C(=O)CC(c1ccc(F)cc1)C2 (stereo not drawn)	?	-13%	-2%	-1%	5%	1	nt	nt
Cc1ccc(C(=O)OCC(=O)c2ccc(CC(=O)N3CCOCC3)s2)c(C)c1	nt	16µM*	18µM*	50µM*	13µM*	?	42*	?	Pol kappa inh-2=38*
COCCNC(=O)Cn1nc(C)c2c(C)n(-c3ccc(C)cc3)nc2c1=O	6%	-18%	0%	nt	22%	nt	nt	nt
O=C1ON=C(c2ccccc2)/C1=C/c1ccc(-c2ccccc2[N+](=O)[O-])o1	-27%	22µM*	-24%	?	?	-78*	?	48*
COc1cc(/C=C2\SC(=O)N(c3cccc(Cl)c3)C2=O)cc([N+](=O)[O-])c1O	6.3µM*	?	?	50µM*	6.3µM*	-81*	38*	?	PGK validate=4.6µM*;Pol kappa inh-2=4.2*
CCc1ccc(C(=O)c2cn(CC(=O)Nc3ccc4c(c3)OCO4)c3ccc(CC)cc3c2=O)cc1	4.5µM*	89µM*	-5%	nt	-94%	nt	42*	?
CC1=NN(c2ccccc2)C(=O)/C1=C/C=C/c1ccc(N(C)C)cc1	1%	-3%	14%	-9%	-4%	-29	nt	nt
O=C1C=C(N2CCOCC2)c2ccccc2C1=O	-11%	5.6µM*	-8%	-19%	1.8µM*	-8	17*	7.6*	GALK confirm=8.4µM*;GALK redox cs=4.7µM*;HEK293 viability=14µM*
Cc1cccc(NC(=O)CSc2nc3c(c(=O)[nH]2)CN(Cc2ccc4c(c2)OCO4)CC3)c1C	-16%	?	3%	nt	18%	nt	nt	nt
Cc1cc(C)c(C(=O)NCC(=O)c2ccccc2)c(C)c1	nt	-2%	-7%	4%	-1%	1	nt	nt
O=C(O)c1ccc(NC2=C/C(=N/S(=O)(=O)c3cccs3)c3ccccc3C2=O)cc1	nt	8.9µM*	nt	-16%[11.6 µM]	nt	?	30*	21*
Cn1nc(-c2ccc(C(=O)Nc3ccc(F)cc3)cc2)c2ccccc2c1=O	16µM*	?	-12%	?	?	-1	42*	?	Pol kappa inh-2=24*
O=C(NCCCN1CCOCC1)c1cc(-c2ccco2)nc2ccccc12	nt	11µM*	79µM*	50µM*	10µM*	?	34*	38*	Pol kappa inh-2=17*
Cc1cc(Br)cn2c(Cc3ccccc3)c(-c3ccccc3)nc12	nt	nt	nt	-10%	nt	-1	nt	nt
O=C(O)CCc1nnc(SCC(=O)Nc2cccc(C(F)(F)F)c2)[nH]c1=O	19%	-14%	2%	-9%[57.1 µM]	61%	0	nt	nt
Fc1ccc(COc2cccc3cccnc23)cc1	15%	-7%	4%	4%	82%	3	nt	nt
Cc1cc(/C=C2/NC(=O)N(Cc3ccccc3F)C2=O)c(C)n1C	-5%	-16%	4%[60.1 µM]	1%	13%	-19	nt	nt
C=C(C)C(=O)Oc1ccc(N=Nc2ccc(C)cc2)ccc1=O	nt	3.5µM*	50µM*	40µM*	?	-12	24*	19*	PGK validate=1.5µM*;Pol kappa inh-2=11*
